Data taken from PubChem BioAssay AID588453 (National Center for Advancing Translational Sciences (NCATS), 2011).
The campaign covered roughly 390,000 compounds. About 4,000 (1%) were called active. Inconclusive results (about 4%) are left out. What follows is part of a selection rich in actives, with near analogues and random picks from the rest. A number with no mark means an inactive call. Calls come from the whole dose curve; as a rule, active = well fitted inhibition curve with a large enough effect; inconclusive = small, poorly fitted or top-dose-only effect; inactive = no such curve, though single readings can be large or run the other way.

target: Thioredoxin reductase 1, cytoplasmic (Rattus norvegicus) (UniProt O89049); assay: qHTS Assay for Inhibitors of Mammalian Selenoprotein Thioredoxin Reductase 1 (TrxR1): qHTS; conditions: recombinant rTrxR1, NADPH fluorescence consumption, selenite substrate; series mostly up to 114 µM; activity change, negative = inhibition: at the top concentration; note: nearly all actives have a fitted effect of over 65% in size
Sequence (O89049 whole entry, looked up): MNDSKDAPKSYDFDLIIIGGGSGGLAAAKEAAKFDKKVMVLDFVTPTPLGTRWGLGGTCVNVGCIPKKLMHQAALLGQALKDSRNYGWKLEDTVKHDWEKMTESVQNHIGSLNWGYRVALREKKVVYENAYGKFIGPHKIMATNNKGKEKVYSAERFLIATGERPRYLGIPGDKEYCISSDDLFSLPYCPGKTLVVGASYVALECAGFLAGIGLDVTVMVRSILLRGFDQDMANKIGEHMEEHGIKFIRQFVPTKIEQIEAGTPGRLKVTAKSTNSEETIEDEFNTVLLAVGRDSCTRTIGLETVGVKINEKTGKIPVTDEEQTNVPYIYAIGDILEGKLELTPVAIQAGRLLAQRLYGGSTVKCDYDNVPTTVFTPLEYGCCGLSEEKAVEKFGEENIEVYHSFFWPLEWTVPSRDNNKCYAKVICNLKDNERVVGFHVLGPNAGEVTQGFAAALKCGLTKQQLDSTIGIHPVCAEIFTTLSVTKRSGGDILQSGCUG
In short: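 Rat TrxR1 (90 nM in the dispensed reagent) was pre-reduced with 400 uM NADPH for 5 min at room temperature, then incubated with compound for 15 min. After 400 uM selenite was added, NADPH fluorescence (Ex 340/Em 450 nm) was followed for 8 min.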
% is set by controls: 0 for no effect and ±100 for the full control effect; potency is the fitted concentration of half-maximal effect.

Point of comparison: `CCC(=O)N1CCc2cc(S(=O)(=O)NC(C(=O)NCCc3ccc(C)cc3)C(C)C)ccc21` (stereo unspecified), “activity change, negative = inhibition” value 19%. Against it:
- CC1(C)Cc2ccccc2-c2c[nH]c(=O)n21 — lower, 3.99%
- COc1cc(OC)cc(C(=O)OCC(=O)Nc2sccc2C(N)=O)c1 — lower, 15.1%
- C=C1C=C(C)n2ncc(C(=O)Nc3ccccc3O)c2N1 — lower, 8.78%
- Cc1ccc(C2=C/C(=C\c3cccnc3)C(=O)O2)cc1 — higher, 31.3%
- CN(C)c1ccc(/C=C/C=C/c2ccnc3ccccc23)cc1 — lower, -12.8%
- Cc1ccc(S(=O)(=O)CCC(=O)OCc2ccccc2)cc1 — higher, 22.7%
- O=C(O)CCS(=O)(=O)c1ccc(-c2ccccc2)cc1 — lower, -6.99%
- Brc1ccc2c(c1)NC(c1cccnc1)=NC(c1ccccc1)=N2 — higher, 25%
- Cc1cccc(N2CCN(C(=O)c3ccc4c(c3)CCN4S(=O)(=O)c3ccccc3)CC2)c1C — higher, 23.9%
- Cc1cccc(NC(=O)C2CCN(S(=O)(=O)c3c(C)noc3/C=C/c3ccco3)CC2)c1 — lower, -7.03%
- O=C(Cn1ncn2nc(-c3cccs3)cc2c1=O)NCc1cccc(Br)c1 — lower, 17.3%
- CCOC(=O)c1ccccc1NC(=O)c1nn(-c2ccc(OC)c(Cl)c2)c(=O)c2c1c1ccccc1n2C — lower, 15.4%
- CCOC(=O)C1=C(NC(=S)NC(=O)c2ccccc2)c2ccccc2CC1(C)C — lower, -24.4%
- CCOc1cccc(NC(=O)CSc2ncc(-c3ccc(Cl)cc3)[nH]2)c1 — lower, 3.45%
- CC1(C)CC(=O)c2cc(C(=O)NCc3ccccc3)c(=O)[nH]c2C1 — lower, 8.76%
- O=C(NCCC1=CCCCC1)c1ccc2c(c1)N(Cc1ccccc1F)C(=O)c1ccccc1S2(=O)=O — higher, 41.9%
- COc1ccc(Cn2cc(C(=O)c3ccc(C)cc3)c(=O)c3cc(OC)c(OC)cc32)cc1 — higher, 21.9%
- O=C(Nc1ccccc1Cl)N1CCC(CN2CCCC2)CC1 — lower, -6.79%
- O=C1C2C(c3ccccc3)CC=CC2C(c2ccoc2)N1Cc1ccccc1 (stereo unspecified) — lower, -7.81%
- C#CC(C)(CC)NC(=O)Cn1nnc(-c2ccc(OCc3c(F)cccc3Cl)cc2)n1 (stereo unspecified) — higher, 28.4%
- COc1cc(C(=O)NCC(c2ccc(Cl)cc2)N2CCOCC2)cc(OC)c1OC (stereo unspecified) — lower, 8.59%
- CCn1c(CNC(=O)c2ccco2)nnc1SCC(=O)Nc1cccc(F)c1 — higher, 27.1%
- O=C(CSc1ccc(-c2ccco2)nn1)NCc1ccc2c(c1)OCO2 — lower, -71.2%
- COc1ccc(OCCn2cc(C(=O)C3CCCCC3)c3ccccc32)cc1 — higher, 25.8%
- Cc1ccc(C)c(N2CCN(Cc3nnc(-c4ccccc4)o3)CC2)c1 — lower, 16.7%
- Cc1ccc(CN(C(=O)COc2ccc(Cl)cc2C)C2CCS(=O)(=O)C2)o1 (stereo unspecified) — lower, -11.1%
- CCOC(=O)CSc1nnc(CNC(=O)c2ccco2)n1-c1ccc(F)cc1 — lower, -12.3%
- Cn1c(SCC(=O)N2CCCC2)nnc1-c1cccs1 — lower, -0.504%
- CCCN1CCC(=O)N(C(CSc2ccc(C)cc2)Cc2ccccc2)CC1 (stereo unspecified) — lower, -13.5%

`NC(=O)c1ccsc1NC(=O)c1ccco1` was tested, and the Potency was 56.2 µM (active).
In the case of `CN(C)/C=C1\C=C(c2ccccc2)OC1=O`, the Potency is reported as 28.2 µM (active).
`CCOc1ccccc1NC(=O)CCS(=O)(=O)c1cccc2nsnc12` was tested, and the Potency was “inactive”.
`Cc1cccc2sc(N(CCCN(C)C)C(=O)CCS(=O)(=O)c3ccccc3)nc12` was tested, and the Potency was 15.8 µM (active).
`O=C(CCS(=O)(=O)c1ccccc1)N(Cc1cccnc1)c1nc2c(F)cccc2s1` was tested, and the Potency was 3.98 µM (active).
`COc1cccc2sc(N(CCCN(C)C)C(=O)CCS(=O)(=O)c3ccccc3)nc12` was tested, and the Potency was 1.58 µM (active).
With `Cc1cc2[nH]ncc2cc1NC(=S)NC(=O)c1ccccc1` the Potency was 7.08 µM (active).
For `O=C(Nc1ccccc1Cl)/C(Cl)=C(\Cl)S(=O)c1ccccc1` (stereo unspecified), the Potency was 0.398 µM (active).
With `O=C(CSc1ccc(-c2ccco2)nn1)Nc1cccc(F)c1` the Potency was 25.1 µM (active).
`C=C(Br)CN1CCN(CC(=C)Br)CC1` was tested, and the Potency was 12.6 µM (active).
For `CCOC(=O)CSc1nnc(-c2ccco2)n1C`, the Potency was 22.4 µM (active).

In the case of `Cn1nnnc1SCC(=O)Nc1sccc1C(N)=O`, the activity change, negative = inhibition is reported as 13.4% [at 11.4 µM].

Point of comparison: `COc1ccccc1CNC(=O)CS(=O)(=O)c1cccc2nsnc12`, “activity change, negative = inhibition” value 5.68% [at 57.1 µM]. Against it:
- COc1ccccc1/C=C/C1=NC(=C\N(C)C)/C(=O)O1 — higher, 9.66% [at 57.1 µM]
- CN(C)S(=O)(=O)c1ccc(C(=O)N(Cc2cccnc2)c2nc3c(F)cc(F)cc3s2)cc1 — lower, 1.57% [at 57.1 µM]
- O=C(C1COc2ccccc2O1)N(Cc1cccnc1)c1nc2c(F)cc(F)cc2s1 (stereo unspecified) — higher, 23.2% [at 57.1 µM]
- Cc1ccc(C(=O)NC(=S)Nc2ccc3[nH]c(=O)[nH]c3c2)cc1C — lower, 2.89% [at 57.1 µM]
- CCOc1ccc(CNC(=O)c2ccc3nc(CC)c(CC)nc3c2)cc1OC — higher, 15.6% [at 57.1 µM]
- COc1ccc(-c2nc(C)c(CCNC(=O)c3ccc(C(F)(F)F)cc3)s2)cc1OC — higher, 14.7% [at 57.1 µM]
- O=C(Nc1ccccc1Cl)N1CCC(CN2CCCCC2)CC1 — higher, 24.2% [at 57.1 µM]
- COc1cc(OC)cc(C(=O)NCCc2csc3nc(-c4ccccc4F)nn23)c1 — higher, 6.74% [at 57.1 µM]
